These results are taken from PubChem BioAssay AID488890 (Southern Research Specialized Biocontainment Screening …, 2010).

The campaign covered roughly 320,000 compounds. About 1,300 (0.41%) were called active. Not shown: some 3% with an inconclusive outcome. How the calls were made is not given here. The list is a sample of the results. Potency and affinity values are given separately.

The nature of this assay: growth inhibition of non-replicating M. tuberculosis (AID 488890).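 Further: plate controls were DMSO cells for no effect and high antibiotic wells for full effect.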 The following applies: Mycobacterium tuberculosis non-replicating, at 25 µM, stronger effect = higher value.
The inhibition is the change of the read-out against control, counted positive when it falls. Take `CCOC(=O)N1CCN(C(=O)NC23CC4CC(CC(C4)C2)C3)CC1`: the inhibition was -9.51%. In the case of `CCOCC(=O)OCC(=O)NC12CC3CC(CC(C3)C1)C2` it was -7.93%. Turning to `CCCN1CCN(S(=O)(=O)c2ccc(-n3cnnn3)cc2)CC1`, the inhibition turned out to be 0.97%. As to `COc1ccc(CCNC(=O)C2CCCN(S(=O)(=O)N3CCCCCC3)C2)cc1OC` (stereo unspecified), the inhibition was 14.5%.

For `CCOc1ccc(/C=C/C(=O)N(CC)CC(=O)Nc2ccc3c(c2)OCCO3)cc1OC`, the inhibition worked out at 13.6%. In the case of `COc1ccc(N2CCN(Cc3nc4cc(Cl)ccc4c(=O)[nH]3)CC2)cc1` it was 0.72%. For the compound `CCCn1nnnc1NCc1ccc(OC)cc1`, the inhibition stood at 37%. For `CCCn1nnnc1NCc1ccc(N(C)C)cc1`, the inhibition is 2.84%.

For `CC(C)c1ccc(CNc2nnnn2C)cc1`, the inhibition is 44.6%. Turning to `CCCn1nnnc1NCc1ccc(F)cc1`, the inhibition turned out to be 24.5%. In the case of `CN(Cc1ccccc1)C(=O)COC(=O)C1CCN(S(=O)(=O)c2ccc(Cl)c(C(F)(F)F)c2)CC1` it was -14.1%; in that of `CC1CCN(C(=O)C2CCC(CNc3c(N4CCCCC4)c(=O)c3=O)CC2)CC1` (stereo unspecified), 15.8%; in that of `Cc1ccc(-n2cc(CNCCN3CCOC3=O)c(-c3ccc(F)cc3)n2)cc1`, 26.6%. In the case of `COc1ccc(-c2nn(-c3ccccc3F)cc2CNCCn2nc(C)cc2C)cc1` it was 52.6%. Take `O=Cc1cn(-c2ccccc2)nc1-c1ccc(F)cc1`: the inhibition is 1.85%.

In the case of `OCc1cn(-c2ccccc2)nc1-c1ccc(-c2nn(-c3ccccc3)cc2CO)cc1`, the inhibition was -3.64%. Consider `O=C(c1ccc2oc(Cc3ccc(Cl)cc3)nc2c1)N1CC[C@H](O)C1`, for which the inhibition is -2.21%. As to `CC#CCN(Cc1ccco1)C(=O)c1ccc(OC2CCN(Cc3ccccn3)CC2)cc1`, the inhibition is 10.1%. For the compound `COc1ccc(/C=C(/C#N)C(=O)Nc2cccnc2)cc1OC`, the inhibition was -2.65%. Take `C#CCOCCOCCOCCNc1nc(N2CCN(C(=O)C([C@@H](C)CC)n3cc(C(N)CC(C)C)nn3)CC2)nc(N2CCN(C(=O)[C@H](CCC(=O)O)n3cc(C(N)CC(C)C)nn3)CC2)n1` (stereo partly specified): the inhibition is -10.1%. `Cc1ccccc1N=C(NO)c1nonc1N`: the inhibition is -6.6%. With `O=C(O)c1ccc(Cl)c(S(=O)(=O)Nc2cccc(C(=O)Nc3cccc(C(F)(F)F)c3)c2)c1`, the inhibition is 26.6%. As for `COc1cc(C=Nc2c(C)cc(C)cc2C)ccc1OC(C)=O`, the inhibition was -9.04%. For `COc1cc(SC)ccc1C(=O)Nc1cccc(S(=O)(=O)NC2=NCCC2)c1`, the inhibition was 24.7%. Regarding `Cc1ccc(C)c(-n2sc3ccc(F)cc3c2=O)c1`, the inhibition is -21.9%. In the case of `O=c1c2cc(F)ccc2sn1-c1ccccc1` it was 20.9%; in that of `Cc1ccc(S(=O)(=O)N2CCC(=O)N(C(CO)C(C)C)CC2)cc1` (stereo unspecified), -0.84%; in that of `Cc1ccc(C(=O)c2ccc(C(F)(F)F)cc2)cc1`, 23.7%. In the case of `CC(O)C(=O)N/N=C/c1ccccc1C(=O)O` (stereo unspecified), the inhibition is -1.19%. In the case of `COc1ccc2c(c1)[nH]c1c(C)nccc12` it was 0.33%. In the case of `COc1ccc2[nH]c3c(Cl)ncnc3c2c1` it was 66.1%; in that of `COc1ccc(NC(=O)C2CCCN(C(=O)c3ccc(Cl)cc3)C2)cc1Cl` (stereo unspecified), 5.35%. Turning to `CCOc1ccc(CNC(=O)Cn2ccc3cc(S(=O)(=O)N4CCCC4)ccc32)cc1`, the inhibition stood at 9.09%. Turning to `CC(NC(=O)Cc1ccsc1)c1ccc(F)cc1` (stereo unspecified), the inhibition worked out at 3.93%.

For `COc1ccc(Br)c(C(=O)N2CCN(S(=O)(=O)/C=C/c3ccccc3)CC2)c1`, the inhibition turned out to be 17.6%. As for `CCc1ccc(N2CC(C(=O)Nc3ccc(S(=O)(=O)NCC4CCCO4)cc3)CC2=O)cc1` (stereo unspecified), the inhibition is -5.44%. Turning to `NC(=O)N/N=C/c1cn(-c2ccccc2)nc1-c1cccs1`, the inhibition came out at 8.14%.

As for `S=c1[nH]nc(-c2cccs2)n1/N=C/c1cn(-c2ccccc2)nc1-c1cccs1`, the inhibition was -1.62%.

For the compound `O=C(N/N=C/c1cn(-c2ccccc2)nc1-c1cccs1)c1ccccc1F`, the inhibition is 3.19%.

Take `CC1(C)CC(=O)C(=Cc2cn(-c3ccccc3)nc2-c2ccccc2)C(=O)C1`: the inhibition was found to be 44.3%. In the case of `Cc1nc2ccccc2c(=O)n1/N=C/c1cn(-c2ccccc2)nc1-c1cccs1` it was 3.43%; in that of `O=Cc1cn(-c2ccccc2)nc1-c1ccccc1`, -1.35%. In the case of `Cc1ccc(/C=C2\SC(=S)N(CCC(=O)Nc3cccnc3)C2=O)cc1` it was 2.99%; in that of `Cc1ccc(CN2CC(C(=O)N3CCN(c4ccccc4O)CC3)CC2=O)cc1` (stereo unspecified), 5.09%. On to `COc1ccc2cc3cc(C(=O)N4CCN(c5ccccn5)CC4)oc3nc2c1`, for which the inhibition is 15.3%. With `CCOc1cc(/C=C/C(=O)N(CC)CC(=O)NCc2cccs2)cc(Cl)c1OC`, the inhibition was 11.9%.

For the compound `COc1ccccc1Cn1nnc2c(=O)[nH]c(C3CCN(C(=O)c4ccccc4Cl)CC3)nc21`, the inhibition was determined as 33.2%. In the case of `CC(=O)Nc1ccc(-c2csc(NC(=O)CCNC(=O)c3ccco3)n2)cc1` it was 1.09%; in that of `O=C(COC(=O)CCS(=O)(=O)c1ccc(Cl)cc1)NCCc1ccc(Cl)cc1Cl`, 21.4%.

Regarding `COC(=O)c1ccc(Cn2cc(C(F)(F)F)ccc2=O)cc1`, the inhibition was 69.9%. In the case of `COC(=O)c1cc(Br)c(=O)n(Cc2ccc(C(=O)O)cc2)c1` it was -0.84%; in that of `C[C@H](CO)N1C[C@H](C)[C@@H](CN(C)C(=O)NC2CCCCC2)Oc2c(NC(=O)Cc3ccccc3)cccc2C1=O`, 17.9%; in that of `CN(CC(=O)Nc1ccc(F)c(F)c1)S(=O)(=O)c1cccs1`, 2.99%.

Turning to `CCN(C[C@H]1N[C@@](C)(C(=O)OC)[C@H]2C(=O)N(C)C(=O)[C@@H]12)S(=O)(=O)c1ccc(OC)cc1`, the inhibition turned out to be 9.25%. `COC(=O)COc1ccccc1/C=C1/NC(=O)NC1=O`: the inhibition came out at 5%.

Regarding `COC(=O)COc1cc(Cl)c(C=O)cc1OC`, the inhibition came out at 65.7%.

With `COC(=O)COc1ccccc1C(N)=O`, the inhibition came out at 2.19%.

In the case of `CCC(CC)NC(=O)COc1ccc(OC)cc1C=O`, the inhibition was -3.52%.

Take `COc1cccc(OC)c1C(=O)Nc1ccccc1C(=O)N1CCCCCC1`: the inhibition was found to be 1.4%. In the case of `NC(=O)CCN(C(=O)c1cccc(S(=O)(=O)N2CCc3ccccc32)c1)c1ccccc1` it was 24.7%. On to `CCOc1ccc(S(=O)(=O)N(C)c2ccc(OCC(=O)Nc3nccs3)cc2)cc1`, for which the inhibition is 20.7%. In the case of `O=C(COc1ccccc1)Nc1nccs1` it was 50.5%. Turning to `COc1cccc(OCC(=O)NNC(=O)c2cccs2)c1`, the inhibition is 88.2%. In the case of `O=C(COc1ccc2ccc(=O)oc2c1)Nc1nccs1` it was 9.82%; in that of `COc1ccc(OCC(=O)Nc2ccncc2)cc1`, 67%. With `O=C(COc1ccccc1)Nc1ccncc1`, the inhibition was 49.4%. Consider `CCOc1ccc(CC(=O)Nc2nccs2)cc1`, for which the inhibition was found to be 3.37%. For `C/C(=N\NC(=O)COc1ccc2ccccc2c1)c1cccs1`, the inhibition came to 1.6%. As for `CCc1cccc(OCC(=O)Nc2c[nH]c(=O)[nH]c2=O)c1`, the inhibition was -17.2%.

In the case of `COc1ccc(N2CC(NS(=O)(=O)c3cccs3)CC2=O)cc1` (stereo unspecified), the inhibition is -13.6%. As for `CCOc1ccc(NC(=O)CSc2nnc(C(C)C)n2CC)cc1`, the inhibition amounted to 11.7%.

`CCn1cc(/C=C(\NC(=O)c2ccccc2F)C(=O)NCCCn2ccnc2)c2ccccc21`: the inhibition was 14.8%. Take `COc1ccc(NC(=O)CSc2nc(-c3ccco3)nc3cc(=O)[nH]n23)cc1Cl`: the inhibition was 14.5%. For the compound `CCCN(Cc1nnc(-c2ccccc2Cl)o1)C(=O)c1ccc(C)c(S(=O)(=O)N2CCOCC2)c1`, the inhibition is -1.62%. On to `CC(=O)C[C@@H](O)CC(=O)[C@@H]1OC(=O)CCCCCCCc2ccccc21`, for which the inhibition is 4.28%. In the case of `Cc1ccc(C(=O)Nc2scc(-c3ccccc3)c2C(=O)O)cc1`, the inhibition came to 67.7%. `CCOC(=O)c1c(C)[nH]c(C=O)c1Cc1cccc(Cl)c1`: the inhibition came out at 22.5%. `NC(=O)c1ccccc1NC(=S)NC(=O)c1ccc(Br)o1`: the inhibition was determined as 13.4%.

Consider `Cc1ccc(OCC(=O)Nc2ccncc2)cc1`, for which the inhibition stood at 76.7%. In the case of `O=C(CNc1ccc2ccccc2c1)N/N=C/c1ccccn1` it was 56.7%; in that of `Cc1cc(OCC(=O)Nc2ccncc2)cc(C)c1Br`, 62.5%.

Turning to `Cc1cc(C)cc(OCC(=O)Nc2ccncc2)c1`, the inhibition stood at 2.54%. As to `Cc1cc(OCC(=O)Nc2ccncc2)c(C)cc1Br`, the inhibition was 68%.

Take `O=C(COc1ccc([N+](=O)[O-])cc1)N/N=C/c1ccccn1`: the inhibition turned out to be 64.7%.

Take `COC(=O)COc1ccc(/C=N/NC(=O)c2ccc(N(Cc3ccccc3)S(C)(=O)=O)cc2)cc1`: the inhibition is 64.2%.

`CCn1c(SCc2cccnc2)nnc1-c1c[nH]c2ccccc12`: the inhibition was -5.65%. As for `CC(=O)N1CCCc2cc(S(=O)(=O)NCCC3=CCCCC3)ccc21`, the inhibition turned out to be 17.1%. As for `CC(=O)NCC(=O)OCC(=O)c1ccc(Br)cc1`, the inhibition was 27.9%. In the case of `CCOC(=O)c1ccc(CNCc2ccc(Br)cc2)cc1`, the inhibition amounted to 43.5%.

Consider `O=C(CCCCN1CCCCC1)c1ccccc1`, for which the inhibition is -7.7%.

For `CCC(=O)c1ccc(OCC(O)CN2CCCCC2)cc1` (stereo unspecified), the inhibition was found to be 9.06%.

As to `O=C(CN1CCCCC1)c1ccc(OC(F)F)cc1`, the inhibition was -4.47%. `CC(C)COc1ccc(C(=O)OCCN2CCCCC2)cc1`: the inhibition stood at 13.8%.

For the compound `O=C(CCN1CCCCC1)Nc1ccccc1`, the inhibition was -3.98%. As to `COc1ccc(C(=O)CN2CCCCC2)cc1`, the inhibition was -2.71%. In the case of `COc1ccc(C(=O)OCCN2CCCCC2)cc1` it was 4.85%. Regarding `CC(C)Oc1ccc(OCCCN2CCCCCC2)cc1`, the inhibition amounted to 35.7%.

Consider `COCCC1CCCCN1C(=O)c1cc(COc2ccc(C)nc2)on1` (stereo unspecified), for which the inhibition was -7.63%.

Regarding `Cc1csc(=Nc2c(C)n(C)n(-c3ccccc3)c2=O)n1Cc1ccccc1`, the inhibition is -1.63%. Take `NC(=O)c1ccsc1NC(=O)COC(=O)c1ccc(Cl)c(N)c1`: the inhibition is -0.17%. As to `COc1ccc(C)cc1NC(=O)CCC(=O)Nc1nnc(C2CCCCC2)s1`, the inhibition was found to be 0.87%. Consider `CCN(CC1CCCN(CCc2cccc(OC)c2)C1)C(=O)c1ccoc1C` (stereo unspecified), for which the inhibition was -3.45%. In the case of `Cc1cc(NC(=O)CSc2nnc(-c3ccc(S(=O)(=O)N4CCCC4)cc3)n2C)no1` it was -6.04%; in that of `O=C(Nc1cc(S(=O)(=O)N2CCCCCC2)ccc1OCC(F)(F)F)c1cnccn1`, 9.9%.

Turning to `Cn1c(=O)[nH]c2nncnc2c1=O`, the inhibition came out at 12.4%. In the case of `CCCCn1c(N)c(N(CCC(C)C)C(=O)COC(=O)c2cccnc2Cl)c(=O)[nH]c1=O`, the inhibition stood at 17.4%. In the case of `CC(=O)Nc1ccc(S(=O)(=O)NCC(=O)NCCc2ccc(S(N)(=O)=O)cc2)cc1`, the inhibition was -0.25%.

As for `O=C(N=C1N=C2C=CC(Br)=CN2Cc2ccccc21)c1ccc([N+](=O)[O-])cc1[N+](=O)[O-]`, the inhibition was 61.8%. Regarding `CCOc1ccc(NC(=O)CCN2CCCCC2)cc1`, the inhibition was -37.2%. In the case of `CCOc1ccc(OCCN2CCCCC2)cc1`, the inhibition was found to be 8.17%. Consider `O=C(CSc1nnc(Cn2nnc3ccccc32)o1)Nc1cccc(Cl)c1`, for which the inhibition was found to be 3.51%.
